Assay results published in PubChem BioAssay AID504832 (National Center for Advancing Translational Sciences (NCATS), 2011).
Among all 310,000 compounds or so, about 18,000 (5.8%) were called active. About 22% were inconclusive and are not listed. Shown is part of a subset that was picked to be rich in actives. Unmarked numbers belong to inactive results. Calls follow the shape of the dose curve; as a rule, active = well fitted inhibition curve with a large enough effect; inconclusive = small, poorly fitted or top-dose-only effect, or another doubt; inactive = no such curve, though single readings can be large or run the other way.

experiment: Primary qHTS for delayed death inhibitors of the malarial parasite plastid, 48 hour incubation; settings: P. falciparum luciferase growth in erythrocytes; series mostly up to 28.7 µM; activity change, negative = inhibition: at the top concentration
Method in brief: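 Here the parasites carry a stable luciferase gene and grow inside erythrocytes in Albumax-based RPMI medium with compound for one erythrocytic cycle. Activity is scored as loss of luminescent signal.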
% is scaled to controls: 0 for no effect and ±100 for the full control effect; potency is read from the fitted curve at half-maximal effect.

SMILES | activity change, negative = inhibition | Potency
Cc1ccc(C)c(N2CCN(C(=O)CCc3nc4ccccc4[nH]3)CC2)c1 | -14.4% | –
CCN1CCN(c2nc(Nc3cccc(F)c3)nc(N)c2[N+](=O)[O-])CC1 | – | 13.1 µM (active)
C=CCn1c(SCc2ccccc2)nc2c1c(=O)[nH]c(=O)n2C | 5.64% | –
CC(C)(C)NC(=O)NCc1ccco1 | 13.8% | –
O=C(Nc1cccc(F)c1)[C@@H]1CCCN1 | -9.54% | –
COc1cccc(C(=O)N2CCC(n3nccc3NC(=O)C3CCOC3)CC2)c1 (configuration not stated) | 1.74% | –
C[C@H](NC(=O)C1CC(=O)N(c2ccc3c(c2)OCCO3)C1)C(=O)N1CCC(C(=O)O)CC1 (some centres not stated) | -18.3% | –
COc1cc(C2C(C(=O)c3ccco3)=C(O)C(=O)N2c2cc(C)on2)ccc1OCc1ccccc1 (configuration not stated) | 4.99% | –
COc1ccc(C2C(C(=O)Nc3ccccc3OC)=C(C)Nc3nnnn32)c(OC)c1 (configuration not stated) | -15.3% | –
CN(C)C(=O)c1ccc(NC(=O)COC(=O)c2cc3c(s2)CCCCC3)cc1 | -7.64% | –
CNC(=O)c1ccc(NC(=O)c2cccc(C(F)(F)F)c2)cc1 | -18.5% | –
Cn1nnnc1SCc1cc(=O)[nH]c2ccccc12 | 10.9% | –
COc1ccc(C(CNC(=O)c2ccc(NS(=O)(=O)c3ccc(F)c(C)c3)cc2)N(C)C)cc1 (configuration not stated) | – | 14.7 µM (active)
COc1ccc(C(O)(C2CCCCC2)C(CN2CCCC2)c2ccccc2)cc1 (configuration not stated) | – | 11.7 µM (active)
Cc1nc2ccc(C(=O)N/N=C/c3ccc(O)cc3)cc2[nH]1 | 4.56% | –
CCc1ccc(C(=O)NN=C2CCCCCC2)s1 | 16.2% | –
COc1ccc(S(=O)(=O)NCC(c2ccco2)N2CCOCC2)cc1 (configuration not stated) | -6.97% | –
COCCNc1nnc(SCC(=O)NNC(=O)c2ccco2)s1 | -15% | –
CCC(C)(NC(=O)c1ccccn1)C(=O)NC1CCCCC1 (configuration not stated) | 19.9% | –
O=C(Nc1ccc(NC(=O)c2ccccc2F)cc1)c1ccccc1F | 23.2% | –
Nc1nc(SCC(=O)Nc2cc(C(F)(F)F)ccc2Cl)[nH]c(=O)c1NC(=O)c1ccco1 | 42% | –
CC1Cc2nc(SCC(=O)Nc3ccccc3F)n(C)c(=O)c2S1 (configuration not stated) | – | 7.38 µM (active)
CCC(=C/c1sc2ccc3ccccc3c2[n+]1C)/C=C1\Sc2ccc3ccccc3c2N1C | – | 0.928 µM (active)
CCCN(CC(=O)Nc1ccccc1C)C(=O)c1cc(=O)[nH]c2ccccc12 | 17.1% | –
Cc1ccccc1-n1nc(SCC(=O)O)sc1=S | 6.96% | –
O=C(NNC(=O)c1cccnc1)Nc1ccccc1 | -5.94% | –

SMILES | activity change, negative = inhibition | Potency
CCOC(=O)c1c(C)[nH]c2c1-c1ccccc1C(=O)C2=O | – | 1.47 µM (active)
COc1ccc(CCN=C2SCC(=O)N2Cc2ccccc2)cc1OC | -10.1% | –
Cc1cccc(NC(=S)NC(=O)c2ccc(Br)o2)c1 | 29.3% | –
Cc1cc(N2C(=O)C3CCCN3C2c2ccc(Cl)c(Cl)c2)no1 (configuration not stated) | 2.43% | –
CC(C)CCNC(=O)C1CCCN(S(=O)(=O)c2ccc(F)cc2)C1 (configuration not stated) | -11.9% | –
O=C(CCc1nnc2ccc(NCc3ccco3)nn12)Nc1cc(F)ccc1F | 8.55% | –
COc1ccccc1NC(=O)CSc1nnc(C)n1CC1CCCO1 (configuration not stated) | 0.849% | –
Fc1ccccc1Cn1cnc(NC(=S)NCCc2ccccc2)n1 | 5.06% | –
O=C(NC1CCN(S(=O)(=O)c2ccc(F)cc2)CC1)c1ccccc1 | -8.27% | –
CN(Cc1cccc2ncccc12)C(=O)CC1C(=O)NCCN1Cc1ccc(F)cc1 (configuration not stated) | -6.35% | –
Cc1c(-c2nn(C)c(=O)c3ccccc23)oc2ccc(F)cc2c1=O | – | 2.62 µM (active)
O=C(Nc1ccccc1)c1ccco1 | 60.9% | –
Cc1ccc2c(c1)C1CN(C)CCC1N2C(=S)Nc1ccc(Cl)cc1Cl (configuration not stated) | 1.06% | –
Cc1nn(-c2ccccc2)c2c1C(c1ccc(F)cc1)C(C#N)=C(N)O2 (configuration not stated) | -21.9% | –
COCCn1c(SCC(=O)Nc2ccc3c(c2)CCC3)nc2ccccc2c1=O | -17.9% | –
CCN1/C(=C\c2ccc3ccccc3[n+]2CC)Sc2cc(C)ccc21 | – | 1.17 µM (active)
CCn1c(COc2ccccc2)nnc1SCC(=O)NCc1ccco1 | 3.66% | –
COc1ccc(/C=C/C(=O)OCC(=O)NCc2cccs2)cc1OC | 9.68% | –
O=c1c(-c2cccc(Cl)c2)c[nH]n1-c1ccccc1 | – | 3.7 µM (active)
Cn1c2ccccc2c2c(C(=O)N3CCN(c4ccc(F)cc4)CC3)cn(C3CCCC3)c(=O)c21 | – | 10.4 µM (active)
Cc1nn(CCCC(=O)NCc2ccccc2Cl)c(=O)c2nccn12 | -1.54% | –
COc1ccc(CNC(=O)C2CCN(S(=O)(=O)N3CCOCC3)CC2)cc1 | 2.02% | –
O=C(C1CCC(=O)N(C2CC2)C1)N1CCN(c2ccc(Cl)cc2)CC1 (configuration not stated) | -14.5% | –
Cc1ccc2c(cnn2C(=O)CCC(=O)NC2CCCC2)c1 | 7.75% | –
COc1cc2c(cc1OC)CN(C(=O)c1ccc(S(=O)(=O)N3CCCCCC3)cc1)CC2 | – | 6.57 µM (active)
CCCNC(=O)COc1coc(CN2CCN(Cc3ccccc3)CC2)cc1=O | 6.97% | –
